Data: ChEMBL document CHEMBL2218924, “A broad activity screen in support of a chemogenomic map for kinase signalling research and drug discovery” (Biochem J, 2013)

Key:
[1] = target: Ephrin type-A receptor 4 (Homo sapiens) (UniProt P54764); details: at 1 µM
[2] = target: Ephrin type-A receptor 4 (Homo sapiens) (UniProt P54764); details: at 10 µM
[3] = target: T1, Ephrin type-B receptor 1 (Homo sapiens) (UniProt P54762); details: at 10 µM
T1 sequence (whole entry): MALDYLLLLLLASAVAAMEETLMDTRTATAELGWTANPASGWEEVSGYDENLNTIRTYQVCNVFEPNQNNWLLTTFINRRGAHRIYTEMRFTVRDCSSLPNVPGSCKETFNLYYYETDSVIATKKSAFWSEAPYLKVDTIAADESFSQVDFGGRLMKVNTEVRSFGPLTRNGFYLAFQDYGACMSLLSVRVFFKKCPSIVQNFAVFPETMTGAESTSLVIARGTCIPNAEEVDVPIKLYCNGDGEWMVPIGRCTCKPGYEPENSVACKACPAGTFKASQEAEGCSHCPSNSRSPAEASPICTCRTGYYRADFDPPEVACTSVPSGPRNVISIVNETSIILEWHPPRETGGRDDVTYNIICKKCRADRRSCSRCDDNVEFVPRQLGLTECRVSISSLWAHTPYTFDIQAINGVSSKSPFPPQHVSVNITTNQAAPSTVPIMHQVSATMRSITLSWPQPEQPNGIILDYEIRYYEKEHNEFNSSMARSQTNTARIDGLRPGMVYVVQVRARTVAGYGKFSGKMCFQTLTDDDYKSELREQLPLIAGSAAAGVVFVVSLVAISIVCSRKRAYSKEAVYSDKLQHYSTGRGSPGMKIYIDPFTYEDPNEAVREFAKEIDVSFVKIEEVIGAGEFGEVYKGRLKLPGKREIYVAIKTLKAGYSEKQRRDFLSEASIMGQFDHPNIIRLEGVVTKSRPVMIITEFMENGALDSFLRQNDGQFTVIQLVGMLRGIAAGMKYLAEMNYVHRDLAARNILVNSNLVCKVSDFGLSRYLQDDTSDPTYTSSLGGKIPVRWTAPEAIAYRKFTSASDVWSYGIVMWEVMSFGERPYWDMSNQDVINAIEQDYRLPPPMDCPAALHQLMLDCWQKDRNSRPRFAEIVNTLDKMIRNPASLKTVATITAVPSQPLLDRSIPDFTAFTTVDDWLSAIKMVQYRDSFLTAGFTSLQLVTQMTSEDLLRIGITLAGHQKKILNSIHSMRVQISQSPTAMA

[4] = target: T2, Ephrin type-B receptor 2 (Homo sapiens) (UniProt P29323); details: at 1 µM
T2 sequence (whole entry): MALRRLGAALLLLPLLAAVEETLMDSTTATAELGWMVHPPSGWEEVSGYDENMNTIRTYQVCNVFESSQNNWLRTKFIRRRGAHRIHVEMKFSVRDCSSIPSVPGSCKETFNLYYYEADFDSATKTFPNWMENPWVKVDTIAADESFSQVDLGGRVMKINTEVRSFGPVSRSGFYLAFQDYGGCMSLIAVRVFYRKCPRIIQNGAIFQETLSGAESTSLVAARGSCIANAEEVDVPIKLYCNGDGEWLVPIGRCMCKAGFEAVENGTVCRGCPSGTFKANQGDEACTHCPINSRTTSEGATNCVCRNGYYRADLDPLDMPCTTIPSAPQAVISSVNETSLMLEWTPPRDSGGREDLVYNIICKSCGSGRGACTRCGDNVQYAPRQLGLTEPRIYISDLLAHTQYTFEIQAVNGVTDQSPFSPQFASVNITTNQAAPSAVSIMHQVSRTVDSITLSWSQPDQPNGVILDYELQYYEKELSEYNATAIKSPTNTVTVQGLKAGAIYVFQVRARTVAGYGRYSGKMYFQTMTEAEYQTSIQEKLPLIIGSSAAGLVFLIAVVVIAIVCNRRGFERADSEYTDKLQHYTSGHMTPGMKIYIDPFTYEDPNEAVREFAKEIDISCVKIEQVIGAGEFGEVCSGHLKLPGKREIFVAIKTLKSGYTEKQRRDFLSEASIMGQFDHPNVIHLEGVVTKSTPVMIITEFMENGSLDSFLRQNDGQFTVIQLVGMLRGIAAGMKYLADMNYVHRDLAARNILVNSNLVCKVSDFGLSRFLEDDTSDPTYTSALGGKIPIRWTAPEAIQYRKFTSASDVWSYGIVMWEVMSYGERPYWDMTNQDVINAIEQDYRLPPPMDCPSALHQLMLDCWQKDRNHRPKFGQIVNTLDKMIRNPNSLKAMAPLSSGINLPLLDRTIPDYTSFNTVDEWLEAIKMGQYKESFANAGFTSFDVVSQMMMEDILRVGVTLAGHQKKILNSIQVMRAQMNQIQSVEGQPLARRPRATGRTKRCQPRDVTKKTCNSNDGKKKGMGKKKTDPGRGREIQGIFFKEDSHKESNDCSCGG

[5] = target: T2, Ephrin type-B receptor 2 (Homo sapiens); details: at 10 µM
[6] = target: T3, Ephrin type-B receptor 3 (Homo sapiens) (UniProt P54753); details: at 1 µM
T3 sequence (whole entry): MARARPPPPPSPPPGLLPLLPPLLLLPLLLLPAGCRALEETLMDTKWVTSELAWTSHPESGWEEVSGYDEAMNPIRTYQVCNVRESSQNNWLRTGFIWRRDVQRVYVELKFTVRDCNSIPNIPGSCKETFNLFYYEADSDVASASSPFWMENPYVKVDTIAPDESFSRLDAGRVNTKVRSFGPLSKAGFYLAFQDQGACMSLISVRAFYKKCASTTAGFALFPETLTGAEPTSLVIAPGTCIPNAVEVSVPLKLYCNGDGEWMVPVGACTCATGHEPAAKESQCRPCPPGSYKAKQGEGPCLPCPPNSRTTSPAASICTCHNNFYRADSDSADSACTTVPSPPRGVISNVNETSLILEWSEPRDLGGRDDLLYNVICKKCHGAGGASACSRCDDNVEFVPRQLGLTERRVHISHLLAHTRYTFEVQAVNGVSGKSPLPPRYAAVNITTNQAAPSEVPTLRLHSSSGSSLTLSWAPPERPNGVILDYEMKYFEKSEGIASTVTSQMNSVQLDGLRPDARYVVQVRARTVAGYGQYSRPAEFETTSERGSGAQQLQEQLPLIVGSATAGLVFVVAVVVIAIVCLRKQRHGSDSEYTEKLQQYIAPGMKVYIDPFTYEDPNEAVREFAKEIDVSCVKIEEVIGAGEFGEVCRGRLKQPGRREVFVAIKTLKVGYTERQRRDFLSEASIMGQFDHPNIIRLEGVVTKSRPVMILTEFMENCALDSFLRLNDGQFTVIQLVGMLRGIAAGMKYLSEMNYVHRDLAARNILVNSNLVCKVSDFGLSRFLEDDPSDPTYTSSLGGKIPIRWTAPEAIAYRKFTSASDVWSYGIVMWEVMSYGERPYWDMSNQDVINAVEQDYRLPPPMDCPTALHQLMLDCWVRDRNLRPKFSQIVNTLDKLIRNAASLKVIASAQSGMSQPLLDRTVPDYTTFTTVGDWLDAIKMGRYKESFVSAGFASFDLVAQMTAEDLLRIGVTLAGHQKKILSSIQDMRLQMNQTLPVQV

[7] = target: T3, Ephrin type-B receptor 3 (Homo sapiens); details: at 10 µM
[8] = target: Receptor tyrosine-protein kinase erbB-4 (Homo sapiens) (UniProt Q15303); details: at 1 µM
[9] = target: Receptor tyrosine-protein kinase erbB-4 (Homo sapiens) (UniProt Q15303); details: at 10 µM
[10] = target: Ephrin type-A receptor 5 (Homo sapiens) (UniProt P54756); details: at 1 µM
[11] = target: Ephrin type-A receptor 5 (Homo sapiens) (UniProt P54756); details: at 10 µM
[12] = target: Ephrin type-A receptor 7 (Homo sapiens) (UniProt Q15375); details: at 1 µM
[13] = target: Ephrin type-A receptor 7 (Homo sapiens) (UniProt Q15375); details: at 10 µM
[14] = target: T4, Ephrin type-A receptor 8 (Homo sapiens) (UniProt P29322); details: at 1 µM
T4 sequence (whole entry): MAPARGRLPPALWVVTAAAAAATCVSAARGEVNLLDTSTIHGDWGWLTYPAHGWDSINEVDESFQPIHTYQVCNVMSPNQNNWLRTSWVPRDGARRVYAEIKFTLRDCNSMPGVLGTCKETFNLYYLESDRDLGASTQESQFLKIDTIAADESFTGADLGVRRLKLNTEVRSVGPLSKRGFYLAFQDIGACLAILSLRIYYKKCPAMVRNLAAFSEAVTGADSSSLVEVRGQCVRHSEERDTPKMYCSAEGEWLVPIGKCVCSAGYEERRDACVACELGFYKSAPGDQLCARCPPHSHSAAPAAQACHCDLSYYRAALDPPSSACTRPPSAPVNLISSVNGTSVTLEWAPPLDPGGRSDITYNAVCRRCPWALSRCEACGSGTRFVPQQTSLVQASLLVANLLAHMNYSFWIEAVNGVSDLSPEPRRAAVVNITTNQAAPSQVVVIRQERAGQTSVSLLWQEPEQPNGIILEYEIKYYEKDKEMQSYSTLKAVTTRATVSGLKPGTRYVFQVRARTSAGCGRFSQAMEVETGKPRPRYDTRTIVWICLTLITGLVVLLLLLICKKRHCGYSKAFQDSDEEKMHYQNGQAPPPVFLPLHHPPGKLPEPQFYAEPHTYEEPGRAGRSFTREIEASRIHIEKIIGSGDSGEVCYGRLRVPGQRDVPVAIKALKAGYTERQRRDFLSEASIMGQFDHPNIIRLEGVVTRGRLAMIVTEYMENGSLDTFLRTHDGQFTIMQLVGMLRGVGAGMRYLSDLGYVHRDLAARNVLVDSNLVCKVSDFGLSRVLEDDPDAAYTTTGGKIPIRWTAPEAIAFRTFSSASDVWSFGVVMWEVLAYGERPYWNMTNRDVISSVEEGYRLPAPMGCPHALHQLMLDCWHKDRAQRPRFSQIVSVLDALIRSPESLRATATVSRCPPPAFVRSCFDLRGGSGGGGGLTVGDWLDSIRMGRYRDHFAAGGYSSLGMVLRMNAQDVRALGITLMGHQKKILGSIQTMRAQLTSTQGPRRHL

[15] = target: T1, Ephrin type-B receptor 1 (Homo sapiens); details: at 1 µM

Chain of Ephrin type-A receptor 4 (Homo sapiens) (P54764 whole entry): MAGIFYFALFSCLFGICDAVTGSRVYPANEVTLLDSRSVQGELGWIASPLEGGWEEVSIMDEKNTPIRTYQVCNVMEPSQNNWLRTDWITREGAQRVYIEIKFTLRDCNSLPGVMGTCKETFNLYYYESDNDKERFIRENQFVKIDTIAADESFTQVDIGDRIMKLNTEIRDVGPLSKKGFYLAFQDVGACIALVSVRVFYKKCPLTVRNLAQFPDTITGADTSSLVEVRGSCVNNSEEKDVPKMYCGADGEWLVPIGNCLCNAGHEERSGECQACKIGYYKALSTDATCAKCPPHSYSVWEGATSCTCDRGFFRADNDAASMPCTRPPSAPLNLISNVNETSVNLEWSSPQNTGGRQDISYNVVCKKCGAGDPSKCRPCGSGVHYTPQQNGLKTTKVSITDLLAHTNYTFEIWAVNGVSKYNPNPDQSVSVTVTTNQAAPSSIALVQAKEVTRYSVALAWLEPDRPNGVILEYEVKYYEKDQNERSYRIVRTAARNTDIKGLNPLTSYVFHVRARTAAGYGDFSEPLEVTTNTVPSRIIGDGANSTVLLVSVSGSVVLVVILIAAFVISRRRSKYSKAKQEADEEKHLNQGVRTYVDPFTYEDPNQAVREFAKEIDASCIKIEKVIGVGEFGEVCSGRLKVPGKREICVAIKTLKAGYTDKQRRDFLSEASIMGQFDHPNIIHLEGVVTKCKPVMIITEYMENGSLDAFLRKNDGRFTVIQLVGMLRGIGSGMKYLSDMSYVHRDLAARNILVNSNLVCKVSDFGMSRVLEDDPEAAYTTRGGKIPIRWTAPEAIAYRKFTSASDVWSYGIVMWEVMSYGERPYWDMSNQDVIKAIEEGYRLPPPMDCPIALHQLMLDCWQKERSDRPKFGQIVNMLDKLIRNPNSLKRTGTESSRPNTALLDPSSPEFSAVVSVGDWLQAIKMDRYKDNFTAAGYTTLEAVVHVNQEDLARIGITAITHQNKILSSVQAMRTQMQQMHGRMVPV
Chain of Ephrin type-A receptor 5 (Homo sapiens) (P54756 whole entry): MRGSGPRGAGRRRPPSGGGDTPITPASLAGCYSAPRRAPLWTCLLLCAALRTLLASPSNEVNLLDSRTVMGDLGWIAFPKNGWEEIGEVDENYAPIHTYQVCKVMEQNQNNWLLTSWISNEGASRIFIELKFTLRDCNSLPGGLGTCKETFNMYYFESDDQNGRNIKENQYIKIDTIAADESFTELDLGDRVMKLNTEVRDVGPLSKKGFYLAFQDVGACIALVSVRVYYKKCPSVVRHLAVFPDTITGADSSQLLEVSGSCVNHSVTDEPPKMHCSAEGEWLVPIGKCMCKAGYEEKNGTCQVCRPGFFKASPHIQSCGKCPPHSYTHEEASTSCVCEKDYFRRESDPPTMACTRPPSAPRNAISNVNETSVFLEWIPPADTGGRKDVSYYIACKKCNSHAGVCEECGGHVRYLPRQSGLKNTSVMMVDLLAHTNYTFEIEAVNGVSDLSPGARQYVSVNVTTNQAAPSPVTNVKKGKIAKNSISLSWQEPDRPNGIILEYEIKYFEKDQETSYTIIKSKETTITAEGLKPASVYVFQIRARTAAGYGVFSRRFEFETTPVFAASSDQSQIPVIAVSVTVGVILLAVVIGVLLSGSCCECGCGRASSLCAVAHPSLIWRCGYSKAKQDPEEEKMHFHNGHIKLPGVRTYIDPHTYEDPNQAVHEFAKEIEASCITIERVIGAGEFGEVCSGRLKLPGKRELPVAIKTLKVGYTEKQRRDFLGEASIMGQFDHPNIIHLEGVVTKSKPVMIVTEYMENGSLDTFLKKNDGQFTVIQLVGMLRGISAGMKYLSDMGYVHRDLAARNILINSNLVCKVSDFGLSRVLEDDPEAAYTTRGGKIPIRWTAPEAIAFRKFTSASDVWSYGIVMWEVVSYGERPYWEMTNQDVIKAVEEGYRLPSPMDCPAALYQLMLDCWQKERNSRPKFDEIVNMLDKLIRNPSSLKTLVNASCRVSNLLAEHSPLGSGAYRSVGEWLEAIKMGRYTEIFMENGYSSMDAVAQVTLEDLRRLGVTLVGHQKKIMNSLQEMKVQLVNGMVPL
Chain of Receptor tyrosine-protein kinase erbB-4 (Homo sapiens) (Q15303 whole entry): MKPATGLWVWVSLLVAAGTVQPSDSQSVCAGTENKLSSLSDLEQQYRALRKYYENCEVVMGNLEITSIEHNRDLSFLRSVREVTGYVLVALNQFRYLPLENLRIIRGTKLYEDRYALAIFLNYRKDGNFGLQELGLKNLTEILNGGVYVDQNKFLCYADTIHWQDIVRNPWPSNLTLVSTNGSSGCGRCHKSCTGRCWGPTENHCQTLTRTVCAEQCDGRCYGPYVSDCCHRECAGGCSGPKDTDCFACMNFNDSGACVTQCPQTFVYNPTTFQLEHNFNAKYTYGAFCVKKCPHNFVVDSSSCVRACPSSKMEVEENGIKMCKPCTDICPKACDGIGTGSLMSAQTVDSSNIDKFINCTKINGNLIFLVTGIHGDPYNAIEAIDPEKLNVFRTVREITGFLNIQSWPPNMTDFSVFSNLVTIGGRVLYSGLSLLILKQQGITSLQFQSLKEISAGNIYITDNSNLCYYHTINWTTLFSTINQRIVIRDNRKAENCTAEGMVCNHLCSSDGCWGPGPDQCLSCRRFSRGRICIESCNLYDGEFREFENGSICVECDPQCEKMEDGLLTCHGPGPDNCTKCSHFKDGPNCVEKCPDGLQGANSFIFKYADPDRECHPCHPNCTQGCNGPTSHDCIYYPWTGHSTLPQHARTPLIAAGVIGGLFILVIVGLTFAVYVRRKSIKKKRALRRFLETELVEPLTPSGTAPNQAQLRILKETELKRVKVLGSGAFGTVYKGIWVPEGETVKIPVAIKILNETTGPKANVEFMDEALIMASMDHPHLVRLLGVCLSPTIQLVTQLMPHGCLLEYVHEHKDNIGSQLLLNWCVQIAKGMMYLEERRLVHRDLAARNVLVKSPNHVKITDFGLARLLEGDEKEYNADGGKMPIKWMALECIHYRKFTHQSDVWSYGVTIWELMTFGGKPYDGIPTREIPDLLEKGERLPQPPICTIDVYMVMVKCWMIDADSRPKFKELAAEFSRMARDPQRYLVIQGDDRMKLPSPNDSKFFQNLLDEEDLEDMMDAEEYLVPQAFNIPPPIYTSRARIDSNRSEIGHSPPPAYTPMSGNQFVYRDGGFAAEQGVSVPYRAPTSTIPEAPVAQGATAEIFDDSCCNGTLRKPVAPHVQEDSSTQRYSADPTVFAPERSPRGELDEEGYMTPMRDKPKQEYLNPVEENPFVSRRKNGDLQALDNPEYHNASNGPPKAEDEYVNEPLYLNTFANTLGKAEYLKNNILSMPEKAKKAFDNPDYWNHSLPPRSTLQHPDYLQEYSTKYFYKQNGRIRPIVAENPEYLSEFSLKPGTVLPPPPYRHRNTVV
Chain of Ephrin type-A receptor 7 (Homo sapiens) (Q15375 28-998 limits assumed): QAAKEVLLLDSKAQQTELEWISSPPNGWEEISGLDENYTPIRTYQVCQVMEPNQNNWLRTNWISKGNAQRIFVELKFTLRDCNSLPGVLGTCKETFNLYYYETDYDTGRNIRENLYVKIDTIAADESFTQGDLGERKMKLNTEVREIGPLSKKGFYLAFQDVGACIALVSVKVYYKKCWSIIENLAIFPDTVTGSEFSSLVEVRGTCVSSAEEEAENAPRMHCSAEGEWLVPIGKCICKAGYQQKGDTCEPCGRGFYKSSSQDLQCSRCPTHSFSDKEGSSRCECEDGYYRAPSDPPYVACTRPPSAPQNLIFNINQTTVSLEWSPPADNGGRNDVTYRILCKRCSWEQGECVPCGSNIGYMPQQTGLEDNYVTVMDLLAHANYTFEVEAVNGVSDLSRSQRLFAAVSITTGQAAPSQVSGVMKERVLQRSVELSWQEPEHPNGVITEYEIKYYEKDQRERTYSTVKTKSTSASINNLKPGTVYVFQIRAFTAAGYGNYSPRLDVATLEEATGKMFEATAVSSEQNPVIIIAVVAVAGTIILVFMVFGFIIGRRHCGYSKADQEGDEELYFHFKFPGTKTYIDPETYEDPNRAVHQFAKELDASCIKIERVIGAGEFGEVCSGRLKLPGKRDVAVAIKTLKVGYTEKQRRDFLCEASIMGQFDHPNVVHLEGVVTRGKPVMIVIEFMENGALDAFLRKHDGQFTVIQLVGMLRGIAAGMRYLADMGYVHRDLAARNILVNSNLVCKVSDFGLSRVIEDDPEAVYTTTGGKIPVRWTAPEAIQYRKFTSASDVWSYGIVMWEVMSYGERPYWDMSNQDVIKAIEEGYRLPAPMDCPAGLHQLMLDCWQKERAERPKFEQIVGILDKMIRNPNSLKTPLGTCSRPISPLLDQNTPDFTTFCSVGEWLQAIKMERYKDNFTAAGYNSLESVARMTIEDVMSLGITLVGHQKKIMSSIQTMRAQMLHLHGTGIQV

## O=C1Cc2c([nH]c3ccc([N+](=O)[O-])cc23)-c2ccccc2N1
[1]
  residual activity: 105%
[2]
  residual activity: 105%
[3]
  residual activity: 81%
[4]
  residual activity: 106%
[5]
  residual activity: 107%
[6]
  residual activity: 124% (inactive)
[7]
  residual activity: 113%

## CCN1/C(=C/C(C)=O)Sc2ccc(OC)cc21
[8]
  residual activity: 75%
[9]
  residual activity: 69%

## O=C(NC(NC(=S)Nc1ccc(F)c([N+](=O)[O-])c1)C(Cl)(Cl)Cl)C(c1ccccc1)c1ccccc1 (centres undefined)
[1]
  residual activity: 96%
[10]
  residual activity: 104%
[11]
  residual activity: 91%
[12]
  residual activity: 102%
[13]
  residual activity: 99%
[14]
  residual activity: 103%
[15]
  residual activity: 97%
[3]
  residual activity: 84%
[6]
  residual activity: 104% (inactive)
[7]
  residual activity: 84%
